{"source": "PubChem BioAssay (EPA / NIEHS)", "note": "Records with an inconclusive call do not appear. The source made the active and inactive calls. The calls were made as follows: active = hit-call score of the fitted dose curve at least 0.9, where 1 is the maximum; inconclusive = response in the unintended direction; inactive = score below 0.9.", "data": [{"read-out": "HMG-CoA synthase (HMGCS2), HMGCS2 (gene 3158)", "experiment": "CLD_HMGCS2_48hr: CellzDirect (CLD) Gene Expression Assay for HMG-CoA synthase (HMGCS2) at 48 hours (AID 2283711)", "procedure": "CLD_48hr is a cell-based, multiplexed-readout assay that uses hepatocyte, a human liver primary cell, with measurements taken at 48 hours after chemical dosing in a 96-well plate.CLD_HMGCS2_48hr is one of 16 assay component(s) measured or calculated from the CLD_48hr assay. It is designed to make measurements of mRNA induction, a form of inducible reporter, as detected with chemiluminescence signals by Quantitative Nuclease Protection Assay (qNPA) technology.Data from the assay component CLD_HMGCS2_48hr was analyzed at the endpoint, CLD_HMGCS2_48hr, in the positive analysis fitting direction relative to DMSO as the negative control and baseline of activity. Using a type of inducible reporter, gain-of-signal activity can be used to understand changes in the reporter gene as they relate to the gene HMGCS2. Furthermore, this assay endpoint can be referred to as a primary readout. To generalize the intended target to other relatable targets, this assay endpoint is annotated to the lyase intended target family, where subfamily is HMG-CoA synthase.\nHuman hepatocyte cultures were treated daily for two consecutive days with fresh dosing solutions containing appropriate concentrations of the 320 ToxCast chemicals (chemical identities were blinded to CellzDirect and other ToxCast collaborators), vehicle control (0.2% DMSO), and positive control inducers as summarized in Table 1. Due to the large number of treatment groups and chemicals examined, the ToxCast chemicals were divided into two groups (spanning two independent cultures of hepatocytes from separate donor preparations (Hu778: ToxCast plates 1 and 2; Hu776: ToxCast plates 3 and 4). Each preparation of human hepatocyte cultures was treated with respective vehicle control, medium only control, set of six positive controls/reference chemicals for the five hepatic receptor pathways, and a subset of eight of the ToxCast chemicals (indoxacarb, pyrithiobac-sodium, norflurazon, cyhalofop-butyl, methomyl, thiram, acetochlor, and propiconazole). These replicate data, coupled with internal replicates designed within the blinded ToxCast chemical library, provided additional data to evaluate interindividual differences between hepatocyte preparations and their potential impact on chemical profiles.Cell morphology and integrity were evaluated using phase-contrast microscopy as an indicator of hepatocyte cell health (Tyson & Green, 1987). Cultures for each treatment group (i.e., media, vehicle [0.2% DMSO], positive control inducers [multiple concentrations], and the ToxCast chemicals [multiple concentrations]) were observed and cell morphology was assessed relative to vehicle control cultures at each harvest time point (0, 6, 24, or 48 h). […] Images were evaluated at the conclusion of the study to assess changes in cell integrity and account for the effects of chemical exposure on uncharacteristic changes in concentration-dependent gene expression profiles. The results from these determinations of apparent cytotoxicity were annotated (yes/no) alongside the corresponding qNPA data for reference.At the conclusion of each treatment period, hepatocyte cultures (96-well) were washed with 1 volume of HBSS, lysed by addition of 25 ul ArrayPlate lysis buffer (HTG, Tucson, AZ), and 70 ul/well of Denaturation Oil, denatured by incubation at 95C for 10 min, and frozen at approximately -70C until analysis by nuclease protection assay (qNPA) (Roberts et al., 2007). For qNPA analysis, cell lysates were thawed at 50C for approximately 30 min, qNPA probes were added, and samples were incubated at 95C for 10 min to begin the detection process by denaturing the target RNA, dissociating the duplexes and secondary structure hybridization. At the conclusion of the hybridization period, S1 nuclease reagent was added to each sample to digest all nonprotected nucleotides at 50C for 60-90 min. […]", "values": [{"smiles": "COc1nc(C)nc(NC(=O)NS(=O)(=O)c2ccccc2OCCCl)n1", "outcome": "inactive"}, {"smiles": "CCCCOC(=O)[C@@H](C)Oc1ccc(Oc2ccc(C(F)(F)F)cn2)cc1", "outcome": "inactive"}, {"smiles": "O=C(O)C1(C(=O)Nc2ccc(Cl)cc2Cl)CC1", "outcome": "inactive"}, {"smiles": "CCOC(=O)C(C)Oc1ccc(Oc2cnc3cc(Cl)ccc3n2)cc1", "note": "(centres undefined)", "AC50": "6860 nM (active)"}, {"smiles": "CCC(O)=C1C(=O)CC(C(=O)O)CC1=O", "note": "(centres undefined)", "outcome": "inactive"}, {"smiles": "CCSC(=O)N(CC(C)C)CC(C)C", "outcome": "inactive"}, {"smiles": "CCCCCCC(C)OC(=O)COc1nc(F)c(Cl)c(N)c1Cl", "note": "(centres undefined)", "outcome": "inactive"}, {"smiles": "CCOC(=O)C(C)Oc1ccc(Oc2nc3ccc(Cl)cc3o2)cc1", "note": "(centres undefined)", "outcome": "inactive"}, {"smiles": "CCCCC(CC)COC(=O)c1ccccc1C(=O)O", "note": "(centres undefined)", "outcome": "inactive"}, {"smiles": "c1ccc(Nc2ccccc2)cc1", "outcome": "inactive"}, {"smiles": "CCCN(CCC)C(=O)SCC", "outcome": "inactive"}, {"smiles": "CCCOC(=O)c1ccc(C(=O)OCCC)nc1", "AC50": "269 nM (active)"}, {"smiles": "COC(=O)c1ccccc1C(=O)O", "outcome": "inactive"}, {"smiles": "CCOC(=O)[C@H](C)Oc1ccc(Oc2nc3ccc(Cl)cc3o2)cc1", "outcome": "inactive"}, {"smiles": "COC(=O)c1cccc(C)c1S(=O)(=O)NC(=O)Nc1nc(OCC(F)(F)F)nc(N(C)C)n1", "outcome": "inactive"}, {"smiles": "CCCCOCCOCCOCc1cc2c(cc1CCC)OCO2", "outcome": "inactive"}, {"smiles": "COc1c(Cl)ccc(Cl)c1C(=O)O", "AC50": "7.07 nM (active)"}, {"smiles": "C#CCOC(=O)[C@@H](C)Oc1ccc(Oc2ncc(Cl)cc2F)cc1", "outcome": "inactive"}, {"smiles": "CC(C)(C)[C@@H](O)[C@@H](Cc1ccc(Cl)cc1)n1cncn1", "outcome": "inactive"}, {"smiles": "CCC(C)OC(=O)N1CCCCC1CCO", "note": "(centres undefined)", "outcome": "inactive"}, {"smiles": "COC(=O)c1c(Cl)nn(C)c1S(=O)(=O)NC(=O)Nc1nc(OC)cc(OC)n1", "outcome": "inactive"}, {"smiles": "CCCCOC(=O)C(C)Oc1ccc(Oc2ccc(C(F)(F)F)cn2)cc1", "note": "(centres undefined)", "AC50": "263 nM (active)"}, {"smiles": "CCCOC(=O)NCCCN(C)C", "outcome": "inactive"}, {"smiles": "OB(O)O", "outcome": "inactive"}, {"smiles": "Cc1nn(C)c(Oc2ccccc2)c1C=NOCc1ccc(C(=O)OC(C)(C)C)cc1", "outcome": "inactive"}, {"smiles": "Oc1ccc(C(c2ccc(O)cc2)C(Cl)(Cl)Cl)cc1", "outcome": "inactive"}, {"smiles": "CSC(=O)c1cccc2nnsc12", "outcome": "inactive"}, {"smiles": "c1ccc2[nH]c(-c3cscn3)nc2c1", "outcome": "inactive"}, {"smiles": "COC(=O)c1ccccc1S(=O)(=O)NC(=O)Nc1nc(OC(F)F)cc(OC(F)F)n1", "outcome": "inactive"}]}]}
